Measured values from PubChem BioAssay (NCATS).
“And” between values parts separate entries of the source, which are not always exact repeats. Identical values can stand only once. Inconclusive results are not listed. The source made the active and inactive calls. Calls come from the whole dose curve; as a rule, active = well fitted inhibition curve with a large enough effect; inconclusive = small, poorly fitted or top-dose-only effect; inactive = flat fitted curve, though single readings scatter.
% is set by controls: 0 for no effect and ±100 for the full control effect; potency is the fitted concentration of half-maximal effect.

What follows are molecules tested on NIH3T3 (assay: Cytotoxic Profiling of Annotated Libraries Using Quantitative High-Throughput Screening (AID 1296008; note: nearly all actives have a fitted effect of over 60% in size)). Details: Five cell lines viability, CellTiter-Glo ATP luminescence, 48-72 h; max response: stronger effect = lower value.
From the text: Cell-based phenotypic screening is a commonly used approach to discover biological pathways, novel drug targets, chemical probes and high-quality hit-to-lead molecules. Many hits identified from high-throughput screening campaign are ruled out through a series of follow-up potency, selectivity/specificity, and cytotoxicity assays. Prioritization of molecules with little or no cytotoxicity for a more in-depth downstream evaluation influence the future direction of projects, so cytotoxicity profiling of the screening libraries at early stage is essential for increasing the likelihood of candidate success. […] For the annotated library, we also examined the primary targets and mechanistic pathways regularly associated with cell death. To our knowledge, this is the first study to use high-throughput screening to profile large libraries for cytotoxicity assessment in both normal and cancer cell lines. In summary, the results generated here constitutes a valuable resource for the scientific community and provides insight on identifying cytotoxic compounds with particular mechanisms of action, and prioritizing compounds with suitable cytotoxicity profile for further evaluation.
A pintool (Kalypsys) was used to transfer 23 nL of compound solution to the 1536-well assay plates. After 48 or 72 hr incubation at 37 degree Celsius, 5% CO2 and 95% humidity, 2.5 uL of CellTiter-Glo (Promega) was dispensed into each well using a dispenser (Aspect Automation, St. Paul, MN) with solenoid valves (Lee Valves, Westbrook CT). Plates were left at room temperature for 10 min before imaging the ATP-coupled luminescence using a ViewLux microplate imager (PerkinElmer, Waltham, MA).
With `CC(=O)O[C@]1(C(C)=O)CC[C@H]2[C@@H]3C=C(Cl)C4=CC(=O)[C@@H]5C[C@@H]5[C@]4(C)[C@H]3CC[C@@]21C` the max response was -8.51% (inactive) and -19.2% (inactive). For `CC1(C)Cc2c(sc(NC(=S)NC(=O)c3ccccc3)c2C(=O)O)CO1`, the outcome was “inactive”. With `O=C(Nc1c(Cl)cncc1Cl)c1ccc(OC(F)F)c(OCC2CC2)c1` the max response was -4.15% (inactive). For `O=C(NCCN1CCOCC1)c1ccc(Cl)cc1`, the max response was 4.53% (inactive). With `Cc1ccn(-c2ccc(-c3ncco3)cc2)c(=O)c1-c1ccc2nc(N)ncc2c1` the Potency was 16.6 µM (active) and 6.51 µM (active). `CC1(C)CCC[C@@]2(C)[C@@H]1CC[C@@]1(C)OC(=O)C[C@H]21` was tested, and the max response was 1.1% (inactive). For `Nc1ncnc2ccccc12`, the max response was -0.365% (inactive). In the case of `CO[C@@H](C(=O)N1Cc2[nH]nc(NC(=O)c3ccc(N4CCN(C)CC4)cc3)c2C1)c1ccccc1`, the Potency is reported as 14800 nM (active). In the case of `CCCCCCCCCCCC1=C(O)C(=O)C=C(O)C1=O`, the max response is reported as -3.68% (inactive). In the case of `CN(C)CCC=C1c2ccccc2COc2ccc(CC(=O)O)cc21`, the outcome is reported as “inactive”. `CC[C@H]1OC(=O)[C@H](C)C(=O)[C@H](C)[C@@H](O[C@H]2O[C@H](C)C[C@H](N(C)C)[C@@H]2O)[C@](C)(OC)C[C@@H](C)C(=O)[C@H](C)[C@H]2N(CCCCn3cnc(-c4cccnc4)c3)C(=O)O[C@]12C` was tested, and the max response was -10.2% (inactive). In the case of `Clc1ccc(-c2nc3sccn3c2C=NOCc2ccc(Cl)c(Cl)c2)cc1`, the max response is reported as -1.3% (inactive). With `Cn1c(N2CCCCS2(=O)=O)nc(C(=O)NCc2ccc(F)cc2)c(O)c1=O` the max response was -0.0051% (inactive) and the outcome was “inactive”. For `CCN(CC)CCOC(=O)c1ccc(N)cc1`, the max response was -2.46% (inactive). `COc1ccc2cc(-c3nc(-c4ccc(S(C)=O)cc4)[nH]c3-c3ccncc3)ccc2c1` (stereo not given) was tested, and the max response was 3.08% (inactive). In the case of `COc1cccc(-c2cc(=O)c3ccccc3o2)c1N`, the outcome is reported as “inactive”. For `CN(C[C@@H]1COCCO1)S(=O)(=O)Nc1ccc2ccc3ncc(-c4cnn(C)c4)cc3c(=O)c2c1`, the Potency was 1.32 µM (active) and 8.2 µM (active). With `CC(C)n1nc(-c2ccc3oc(N)nc3c2)c2c(N)ncnc21` the Potency was 5.3 nM (active) and 259 nM (active). For `COc1ccc(-c2nc(N3CCOCC3)c3sc(CN(C)c4ncc(C(=O)NO)cn4)cc3n2)cn1`, the Potency was 118 nM (active). In the case of `COc1ccc2cccc(CCNC(C)=O)c2c1`, the max response is reported as -3.32% (inactive). `CCc1ccc(C=C2SC(=S)NC2=O)cc1` was tested, and the max response was -14.4% (inactive). `COC(=O)[C@@H]1[C@H]2C[C@H]3c4[nH]c5ccccc5c4CCN3C[C@@H]2CC[C@@H]1O` was tested, and the max response was -5.76% (inactive) and the outcome was “inactive”. For `O=C(O)[C@H]1O[C@H](Oc2cc3oc(-c4ccccc4)cc(=O)c3c(O)c2O)[C@H](O)[C@@H](O)[C@H]1O`, the max response was -17.6% (inactive). In the case of `NC(=O)c1cnc(-c2ccc(C3(N)CCC3)cc2)c(-c2ccccc2)c1`, the max response is reported as 4.42% (inactive). In the case of `CCOC(CN1C(=O)[C@](CC(=O)Nc2ccc(C)cc2)(NC(=O)Nc2ccc(C)cc2)c2ccccc21)OCC`, the max response is reported as -3.18% (inactive). In the case of `O=c1cc(-c2ccc(O)cc2)oc2cc(O)cc(O)c12`, the max response is reported as -14.4% (inactive). For `COC[C@@H](c1ccc(C(F)(F)F)cc1)N1CCN(C2(C)CCN(C(=O)c3c(C)ncnc3C)CC2)C[C@H]1C`, the max response was 4.62% (inactive). `CS(=O)c1ccc(-c2nc(-c3ccc(F)cc3)c(-c3ccncc3)[nH]2)cc1` (stereo not given) was tested, and the max response was 3.16% (inactive) and 3.83% (inactive). For `CO[C@H]1C=CC=C(C)C(=O)NC2=CC(=O)C(NCCN(C)C)=C(C[C@@H](C)C[C@H](OC)[C@@H](O)[C@@H](C)C=C(C)[C@@H]1OC(N)=O)C2=O`, the Potency was 132 nM (active). For `COc1ccc2c(Oc3ccc(NC(=O)c4c(C)n(CC(C)(C)O)n(-c5ccccc5)c4=O)cc3F)ccnc2c1`, the Potency was 8.33 µM (active) and 10.3 µM (active). In the case of `CC[C@]1(O)C[C@@H]2CN(CCc3c([nH]c4ccccc34)[C@@](C(=O)OC)(c3cc4c(cc3OC)N(C)[C@H]3[C@@](O)(C(=O)OC)[C@H](OC(C)=O)[C@]5(CC)C=CCN6CC[C@]43[C@@H]65)C2)C1`, the Potency is reported as 335 nM (active). In the case of `CN(C)CCC(c1ccccc1)c1ccccn1` (stereo not given), the outcome is reported as “inactive” and the max response is reported as -1.68% (inactive). `O=C1NC(=O)C(=Cc2ccc(-c3ccc(F)cc3)o2)S1` was tested, and the max response was -13.2% (inactive). For `CC(C)=CC[C@@H](O)C1=CC(=O)c2c(O)ccc(O)c2C1=O`, the max response was 4.11% (inactive). `CC1(C)S[C@H]2[C@H](NC(=O)[C@@H](N)c3ccc(O)cc3)C(=O)N2[C@@H]1C(=O)O` was tested, and the max response was 4.61% (inactive). For `Cn1cc(C=C2C(=O)Nc3cccnc32)c2ccccc21`, the max response was -5.8% (inactive). With `CCCCCNC(=O)N1CCC(CN(Cc2ccc(Cl)cc2)Cc2ccc([N+](=O)[O-])s2)C1` (stereo not given) the max response was -17.3% (inactive).
